VDR inh: vitamin D3 receptor (human) inhibition; VDR-SRC2-3 peptide fluorescence polarization, 2 h; Potency, µM, for inactives: max response, negative = inhibition, usual class: inhibitors; P11473; AID 504847; 400,000 compounds, 0.93% hits
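Fluorescence polarization assay of small-molecule disruption of VDR binding to coregulator peptide SRC2-3. Compounds and controls pin-transferred, then read after 2 h incubation at ambient room temperature.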
PLK1 PBD block: PLK1 (human) polo-box domain binding inhibition; Plk1 PBD binding of FITC phosphopeptide, fluorescence polarization; Potency, µM, without a hit: max response, negative = inhibition, most hits filed as inhibitors; 360,000 compounds, 2.8% hits; note: series mostly up to about 57 µM; nearly all actives have a fitted effect of over 65% in size
Target sequence (P53350 whole entry, looked up, the tested form may be a part): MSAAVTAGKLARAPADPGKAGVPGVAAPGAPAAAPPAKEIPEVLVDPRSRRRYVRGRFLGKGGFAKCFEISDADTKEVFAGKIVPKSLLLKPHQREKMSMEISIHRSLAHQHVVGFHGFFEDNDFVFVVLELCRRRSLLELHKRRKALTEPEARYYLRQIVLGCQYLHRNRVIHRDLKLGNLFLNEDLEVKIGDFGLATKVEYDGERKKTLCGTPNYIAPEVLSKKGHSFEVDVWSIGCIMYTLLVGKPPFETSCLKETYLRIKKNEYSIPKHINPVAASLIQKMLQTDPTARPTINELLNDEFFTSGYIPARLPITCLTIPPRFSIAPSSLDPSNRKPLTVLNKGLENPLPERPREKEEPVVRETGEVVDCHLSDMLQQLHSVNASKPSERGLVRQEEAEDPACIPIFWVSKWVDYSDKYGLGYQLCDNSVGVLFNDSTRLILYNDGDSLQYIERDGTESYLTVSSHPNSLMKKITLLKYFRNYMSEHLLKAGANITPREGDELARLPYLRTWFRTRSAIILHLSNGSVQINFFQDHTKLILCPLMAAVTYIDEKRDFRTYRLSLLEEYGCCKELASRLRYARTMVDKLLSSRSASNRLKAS
ALOX12 inh: blocks human arachidonate 12S-lipoxygenase; P18054; purified 12hLO, xylenol orange hydroperoxide absorbance; Potency, µM (series often up to 108 µM), without a hit: at the top dose activity change, negative = inhibition, hits mostly inhibitors; 580,000 compounds, 1.1% hits
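Purified human 12hLO (150 nM final) in 25 mM Hepes, 0.01% Triton X-100, pH 7.0 was preincubated 15 min at room temperature with compound. Then 40 uM arachidonic acid was added, 30 min. Hydroperoxide was read by Fe-XO absorbance ratio 573/405 nm.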
Sfp PPTase inh: blocks B. subtilis Sfp PPTase activity. Q9F4F7. Biochemical Sfp PPTase activity, qHTS. 310,000 compounds, 3.5% hits. Potency, µM, for the others: largest response in the series, negative = inhibition, usual class: inhibitors. AID 1490;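 note: the enzyme is Sfp with the accession as filed and its product quenches rhodamine fluorescence; 0% = enzyme reaction without inhibitor and -100% = no enzyme wells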
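Fluorescence-quenching assay: 15 nM Sfp-PPTase preincubated 15 min at room temperature with compound, then 5 uM rhodamine-CoA and 12.5 uM BHQ-2-labelled YbbR peptide added. Fluorescence (ex 525/em 598 nm) read at start and after 30 min; difference gives rate.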
The depositor's hits bear a star; ? = inconclusive; / = not tested or not shown; ! = not confirmed by another sample. Compounds with a hit are over-represented: about 4.2% of the library has one in this group of screens. Calls come from the whole dose curve; as a rule, active = well fitted curve in the direction sought with a large enough effect; inconclusive = small, poorly fitted or top-dose-only effect, or another doubt; inactive = no such curve, though single readings can be large; an effect the other way counts as inactive or inconclusive. Unless noted, % is set by controls: 0 for no effect and ±100 for the full control effect; potency is the fitted concentration of half-maximal effect.

SMILES	VDR inh	PLK1 PBD block	ALOX12 inh	Sfp PPTase inh
Cc1nc2ccc(NC3=NCCCCC3)cc2s1	?	30µM*	?	?
Cc1ccc(C)c(NC(=S)/C(=C(\[O-])c2ccc(Cl)s2)[n+]2ccccc2)c1	-20%	-9%	10%	50µM*
O=S(=O)(Nc1ccc(C(O)(C(F)(F)F)C(F)(F)F)cc1)c1cccc2ccccc12	/	-4%	45µM*	/
COc1ccc(C)cc1NC(=O)C(NC(=O)c1cc(OC)c(OC)c(OC)c1)C(C)C (centres undefined)	?	30µM*	5%	18%
COc1ccc(Cn2c(C)c(C)c(C#N)c2NC(=O)Nc2cccc(C)c2)cc1	34%	-3%	0%	16%
COc1ccc(C2CC(=O)N3CN(C4CCCCC4)CSC3=C2C#N)c(OC)c1 (centres undefined)	?	/	40µM*	/
O=C1NN(c2cccc(Br)c2)C(=O)/C1=C\c1ccc(O)cc1	?	24µM*	16µM*	-6%
COc1ccc(CCNC(=O)C(=O)NCC2OCCN2S(=O)(=O)c2ccccc2)cc1OC (centres undefined)	-18%	-16%	12%	4%
Cc1ccc(NC(=O)c2ccc(OC(=S)N3CCOCC3)cc2)cc1	13%	0%	31%	6%
N[C@@H](CCS(=O)O)C(=O)O	4%	/	4%	40µM*!
NS(=O)(=O)c1ccc2c(c1)C1C=CCC1C(C1CC=CCC1)N2 (centres undefined)	-2%	-24%	?	20µM*
COc1cc(C)cc2oc(=O)c(CC(=O)NCCc3ccccc3F)c(C)c12	/	/	-5%	/
O=C(CN1C(=O)NC2(CCc3ccccc3C2)C1=O)NCc1ccco1 (centres undefined)	2%	-2%	2%	10%
Cc1ccccc1CN1CCN(C(=O)CC(C)C)CC1	6%	3%	?	79µM*
COc1cc2ccc(=O)oc2cc1O	6%	5%	12%	4%
Cc1ccc(NC(=O)c2cc(-c3ccc[nH]3)n[nH]2)cc1F	/	/	10µM*	/
COc1ccc(/C=C(/C(=O)c2cccs2)N2C=CC=CC2=C(C#N)C#N)cc1	?	6µM*	-19%	3.5µM*
CC(=O)c1sc(NC(=O)C2CCN(C(=O)c3ccccc3C)CC2)nc1-c1ccccc1	0%	2%	-7%	/
COc1cccc(CNC(=O)Cn2nc([N+](=O)[O-])c(Br)c2C)c1	15%	-5%	22%	7%
COc1ccccc1NC(=O)c1sc2nc(-c3ccco3)ccc2c1N	-21%	?	/	-23%
Cn1c(=O)c(C(=O)COC(=O)c2cc(-c3ccco3)nc3ccccc23)c(N)n(CC2CC2)c1=O	/	/	/	22µM*
CCc1ccc(C(C)NC(=O)Cc2cccs2)cc1 (centres undefined)	/	/	-20%	/
COc1cccc(C(=O)OCC(=O)Nc2ccccc2N2CCOCC2)c1	-10%	0%	21%	11%
COc1ccc(C(C)=O)cc1CO/N=C/c1ccccc1OC(F)F	/	/	-10%	/
CC1(C)Cc2c(C#N)c(N)n(-c3ccccc3)c(=S)c2CO1	27%	11µM*	?	12%
SMILES	VDR inh	PLK1 PBD block	ALOX12 inh	Sfp PPTase inh
N=C1/C(=C/c2coc3ccccc3c2=O)C(=O)N=C2SC(c3ccco3)=NN12	?	?	/	40µM*
O=[N+]([O-])c1ccc(N/N=C/c2ccccc2O)cc1	-18%	-8%	3%	-9%
CCOC(=O)C(C#N)=C1CCC=C(C)C1	/	7%	-5%	/
Cc1ccc(NC(=S)Nc2cc(C(=O)O)ccc2N2CC3CC(C2)c2cccc(=O)n2C3)cc1C (centres undefined)	12%	-29%	?	56µM*
CCC1(c2ccccc2)NC(=O)N(CC(=O)Nc2ccc3c(c2)CCC3)C1=O (centres undefined)	/	-2%	-25%	/
COc1ccc(NC(=O)Cc2c(C)c3ccc(OC)c(C)c3oc2=O)cc1	/	/	-28%	/
CC1=CC2(O)OCCN(CCO)C2=CC1=O (centres undefined)	15%	-5%	-29%	56µM*
Nn1cnnc1N/N=C/c1ccc(F)cc1	-26%	-3%	0%	56µM*
N#C/C(=C\c1cn(CC(=O)N2CCCC2)c2ccccc12)C(=O)NCc1ccc2c(c1)OCO2	-4%	-20%	-22%	-19%
Nc1nnc(SC2CCCC2)s1	?	27µM*	-8%	11%
COCCN1CCCCCC(O)c2cc(C(=O)NCCC3=CCCCC3)ccc21 (centres undefined)	/	/	5%	/
CCn1cc(-c2cc(C(=O)O)c3ccccc3n2)c(C)n1	-3%	-2%	13µM*!	28%
COc1ccc(C(C)=O)cc1CN1C(=O)NC2(CCCCCCC2)C1=O	22%	-9%	1%	5%
N#C/C(=C\c1cc(O)c(O)c(O)c1)C(N)=O	-11%	-4%	?	3.5µM*
CCCCC1=CC2=C(c3ccco3)C(=O)C(C)(OC(=O)c3ccc(OC)cc3)C(=O)C2=CN1CCCCO (centres undefined)	-13%	-17%	-21%	?
CCN(CC)c1ccc(NS(=O)(=O)CC)cc1C(=O)O	/	/	-15%	/
COc1ccc(CC(=O)Nc2cc(NC(=O)Cc3ccc(OC)c(OC)c3)cc(C(=O)O)c2)cc1OC	13%	-11%	0%	22%
CNc1nc(NC#N)nc(SC)n1	?	30µM*	2%	-3%
N#Cc1c(N2CCN(C(=O)c3ccccc3)CC2)nc(-c2ccccc2)c2c1CCCC2	-6%	-3%	-22%	?
O=C1c2cccc([N+](=O)[O-])c2C(=O)N1CCO	-1%	-17%	-5%	7%
Cc1cccc(-c2n[nH]c(=S)n2/N=C/C=C/c2ccco2)c1	?	-14%	25µM*	?
Cc1cc(NC(=O)CSc2nnc(Nc3ccccc3C)s2)no1	-15%	21µM*	16%	6%
CCC(=O)Nc1ccc2c(c1)nc1n2CCN(C2CCCCC2)C1	-13%	?	40%	-11%
CCc1ccc(C(C)NC(=O)c2cc(C)oc2C)cc1 (centres undefined)	-17%	?	?	16µM*
Cc1[nH]c(C)c(C=O)c1C	/	/	-5%	/
SMILES	VDR inh	PLK1 PBD block	ALOX12 inh	Sfp PPTase inh
COc1cccc(C(=O)NCC(c2ccc(N(C)C)cc2)N2CCOCC2)c1OC (centres undefined)	0%	/	-17%	/
O=C(OCCN1C(=O)c2cccc3c(N4CCOCC4)ccc(c23)C1=O)c1ccc(Cl)cc1Cl	7%	19µM*	4%	9%
Cc1ccc(CCNS(=O)(=O)c2cc(Br)cnc2N)cc1	-18%	-14%	-4%	7%
CC1(c2ccccc2)N(Cc2ccccc2)C(=O)OC12CCN(Cc1c[nH]c3ccccc13)CC2 (centres undefined)	/	/	45µM*	/
COc1cc(C(CCN2CCCCC2)c2c(OC)cc(OC)c3c2OC(=O)CC3c2ccc(N(C)C)cc2)cc(OC)c1OC (centres undefined)	-9%	/	/	-24%
NC(Cc1cccc(-c2ccccc2CP(=O)(O)O)c1)C(=O)O (centres undefined)	0%	/	/	/

Bioassay records as filed in PubChem BioAssay.
